According to PubChem BioAssay AID652208 (Broad Institute, 2013):
Entries with a potency or affinity are not part of this list. Activity calls are given as the source filed them.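 The calls were made as follows: active = Loss of cell signal with fitted half-effect dose at or below twice the top valid tested dose; inconclusive = Poor fit, or flat fit from -70 to -30 percent; inactive = Half-effect above limit, rising signal, or flat within 30 percent.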

test: HEK293T cell cytotoxicity, dose response, cytotoxicity control for HIV Vif inhibitor project, cherry-picks (AID 652208); conditions: HEK293T viability, CellTiter-Glo luminescence, 24 h; series mostly up to 26 µM

Row | Compound | outcome
1 | CC(C(=O)O)c1ccc(N2Cc3ccccc3C2=O)cc1 (configuration not stated) | inactive
2 | O=C(c1cc(Cl)c(=O)n(Cc2ccccc2)c1)N1CCOCC1 | inactive
3 | COc1ccc(S(=O)(=O)N2c3cc(Cl)ccc3Oc3nc4ccccc4nc32)cc1 | inactive
4 | Cc1ncoc1C(=O)N1CCCC(C(=O)c2ccc(Oc3ccccc3)cc2)C1 (configuration not stated) | inactive
5 | CC1Cc2ccccc2N1C(=O)COC(=O)c1ccccc1NCCO (configuration not stated) | inactive
6 | CCN1C(=O)c2cccc3c(S(=O)(=O)Nc4ccccc4O)ccc1c23 | inactive
7 | Cc1cc(-c2nnc(SCC(=O)c3ccc(Cl)cc3)o2)no1 | inactive
8 | CCC1=Nc2cc(C(=O)NCc3ccco3)ccc2Sc2ccc(C)cc21 | inactive
9 | COC(CNC(=O)C1CCN(C(=O)c2cc3oc(C)cc3n2Cc2c(F)cccc2Cl)CC1)OC | inactive
10 | COc1cc(-c2cc(=O)c3c(O)c(OC)c(OC)cc3o2)cc(OC)c1O | inactive
11 | CC(=O)Nc1ccc(S(=O)(=O)N2c3ccccc3C(C)=CC2(C)C)cc1 | inactive
12 | CC(C)CN1C(=O)C(=O)N(CC(=O)c2ccc3c(c2)OCO3)C1=O | inactive
13 | COc1ccc(-c2cc(C(=O)Nc3cnn(Cc4ccccc4C)c3)no2)cc1OC | inactive
14 | Cc1nnc2ccc(-c3ccc(NS(=O)(=O)c4ccc(Cl)s4)cc3)nn12 | inactive
15 | COc1ccc(-c2nnc(SCC(=O)N3CCCc4ccccc43)o2)cc1OC | inactive
16 | CCC(C)n1c(-c2cccs2)nc2nc3ccccc3nc21 (configuration not stated) | inactive
17 | CCOC(=O)C[C@@H](C#N)NC(=O)[C@@H]1CCCN1C(=O)[C@@H](NC(=O)c1ccc(N)c(Cl)c1)C(C)(C)C | inactive
18 | CCc1ccc(S(=O)(=O)Nc2ccc(-c3ccc4nnc(C)n4n3)cc2)s1 | inactive
19 | O=C(CCCSc1nc2ccccc2c(=O)[nH]1)c1ccccc1 | inactive

Row | Compound | outcome
20 | CCN1C(=O)c2cccc3c(S(=O)(=O)Nc4nc(C)cs4)ccc1c23 | inactive
21 | CCN(CC)C(=O)c1ccc(C(=O)c2c(C)cc(C)cc2C)cc1 | inactive
22 | CCN(CC(=O)Nc1c(F)cccc1F)C(=O)c1cccc(-n2cccc2)c1 | inactive
23 | Cc1cc(NS(=O)(=O)c2ccc(NC(=O)c3ccc(Cl)cc3Cl)cc2)no1 | inactive
24 | Cc1ccc(NC(=O)/C=C/c2ccco2)nc1 | inactive
25 | CCn1c(SCc2ccc(C(=O)Nc3nccs3)cc2)nnc1-c1ccc(N)cc1 | inactive
26 | CC(NC(=O)CSc1nc2c(c(C(F)(F)F)n1)CCc1ccccc1-2)c1ccccc1 (configuration not stated) | inactive
27 | COc1cc(C2C3=C(COC3=O)Oc3cc4c(cc32)OCO4)cc(OC)c1O (configuration not stated) | inactive
28 | COc1cccc(NC(=O)NC2(C(F)(F)F)Oc3ccccc3O2)c1 | inactive
29 | O=C(Nc1cccc(-c2cc3ccccc3oc2=O)c1)c1ccc(Br)o1 | inactive
30 | CCOC(=O)C1(Cc2ccccc2)CCN(Cc2csc(C(C)=O)c2)CC1 | inactive
31 | O=C(Nc1nn[nH]n1)c1cc(-c2ccc(Cl)c(Cl)c2Cl)nc2ccccc12 | inactive
32 | COc1ccc(NC(=O)Cn2nnc(C(=O)Nc3ccccc3C)c2N)cc1 | inactive
33 | COc1cccc(NC(=O)CSc2nnc(Cc3ccc(OC)c(OC)c3)o2)c1 | inactive
34 | COc1ccc(C(=O)c2sc3nc(C)cc(-c4cccs4)c3c2N)cc1OC | inactive
35 | CC(C)OC(=O)c1cn(-c2ccccc2)nc1-c1ccc2c(c1)OCCO2 | inactive
36 | COc1ccccc1Oc1coc2cc(OCC(N)=O)ccc2c1=O | inactive
37 | CCCCCCn1c(N(CC)CC)nc2c1c(=O)[nH]c(=O)n2C | inactive
